Screening data deposited in PubChem BioAssay by National Center for Advancing Translational Sciences (NCATS).
Shown are actives, neighbours in structure and some others; about 2.1% of the full set was active somewhere.
Giardia kill: kills Giardia lamblia | Giardia lamblia trophozoite viability | hit rate 0.15% among 340,000 | activity change, % at 7.66 µM, hits read low; in the data active = activity change below about -80%; inconclusive = between about -30% and that limit;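 also: parasites exposed to compound for two days anaerobically before the ATP read; % is scaled to controls: 0 for no effect and ±100 for the full control effect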
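ATP-content bioluminescence gauges trophozoite survival. Cells (100/well) receive compound and incubate anaerobically for 48 hrs at 37 deg C; detection reagent follows for 15-30 min at room temperature.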
Mito fusion act: blocks mitochondrial division or promotes mitochondrial fusion; S. cerevisiae fusion-defective mutant growth rescue, CellTiterGlo 48 h; Potency, µM (series often up to 46.1 µM), for the others: at the top dose growth rescue (activation), most hits filed as activators; hit rate 0.23% among 320,000; AID 485298; also: potency is read from the fitted curve at half-maximal effect; % of control where 0% means no effect; nearly all actives have a fitted effect of over 45% in size
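Yeast fusion mutant, YPEG (non-fermentable carbon), compound, 48 h at 37C non-permissive; CellTiterGlo added, 10 min RT, luminescence read. Rescued growth = division inhibition.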
ClpP mod: qHTS Assay for Activators of ClpP | hit rate 1.9% among 340,000 | AID 651965, 2013 | ATP-dependent Clp protease proteolytic subunit (Bacillus subtilis (strain 168)), P80244 | purified B. subtilis ClpP, FRET peptide cleavage, 20 min | Potency, µM (top dose mostly 57.5 µM), without a hit: top-dose activity change, negative = active; active = well fitted falling curve with a large enough effect; inconclusive = small, poorly fitted or top-dose-only effect; inactive = no such curve, though single readings can be large or run the other way; also: potency is read from the fitted curve at half-maximal effect; the source files actives as falling curves though it sought activators and does not explain the sign; nearly all actives have a fitted effect of over 65% in size
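Purified B. subtilis ClpP, 10 microg/mL final in Tris/HCl pH8 with KCl, BSA, glycerol and Tween-20, cleaved an Abz/nitrotyrosine-quenched decapeptide. Fluorescence (ex 320, em 430) was read at 0 and 20 min at room temperature. Delta was normalized to 5.8 microM ADEP and DMSO/no-enzyme controls.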
uPA generation: inhibitors of cell surface uPA generation. cell surface uPA generation assay, qHTS. Potency, µM (series often up to 38.3 µM), for inactives: at the top dose activity change, negative = inhibition, actives largely listed as inhibitors. hit rate 0.31% among 330,000. AID 540303; active = well fitted inhibition curve with a large enough effect; inconclusive = small, poorly fitted or top-dose-only effect; inactive = no such curve, though single readings can be large or run the other way; tested in mouse RAW 264.7 cells; also: potency is read from the fitted curve at half-maximal effect; % is scaled to controls: 0 for no effect and ±100 for the full control effect; nearly all actives have a fitted effect of over 55% in size
p53 reactivator: mutant p53 re-activation in reporter cells; H1299 p53-A138V BP100-luciferase reporter, luminescence, 24 h; Potency, µM (highest dose often 92.2 µM), inactives show top-dose activity change, positive = activation, usual class: activators; hit rate 0.063% among 320,000; also: potency is read from the fitted curve at half-maximal effect; % of control where 0% means no effect; nearly all actives have a fitted effect of over 45% in size
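H1299 (p53-null), stable ts p53-A138V + BP100-Luc; 1000 cells/well, Opti-MEM/10% FBS; cpd 4 pt, 1:5; 24 h, 37 deg C, 5% CO2; detection reagent 10 min RT; luminescence.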
B2AR arrestin: recruits beta-arrestin to the human beta2-adrenergic receptor; AID 492947; beta-arrestin recruitment to beta2AR, cell-based reporter; P07550; Potency, µM (titrated, usually from 46.1 µM), for inactives: at the highest dose activation, most hits filed as activators; hit rate 0.02% among 330,000;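 also: potency is read from the fitted curve at half-maximal effect; 0% = DMSO controls and full agonism = EC100 isoproterenol or metaproterenol; nearly all actives have a fitted effect of over 65% in size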
An asterisk follows results filed as active. Unless noted, calls follow the shape of the dose curve; as a rule, active = well fitted curve in the direction sought with a large enough effect; inconclusive = small, poorly fitted or top-dose-only effect, or another doubt; inactive = no such curve, though single readings can be large; an effect the other way counts as inactive or inconclusive.

How did O=C(c1ccc(-n2cncn2)c([N+](=O)[O-])c1)N1CCN(S(=O)(=O)c2ccccc2F)CC1 do in these assays?
Giardia kill: 7; Mito fusion act: -5%; ClpP mod: 14µM*; uPA generation: 3%; p53 reactivator: 24%; B2AR arrestin: -1%

What do the screens show for `CCN(C(=O)COC(=O)CCCN1C(=O)c2cccc3cccc(c23)C1=O)C1CCS(=O)(=O)C1` (configuration not stated)?
Giardia kill: 10; Mito fusion act: 4%; ClpP mod: 28µM*; uPA generation: -2%; p53 reactivator: -5%; B2AR arrestin: 0%

What do the screens show for `Cc1nc2nc(-c3ccco3)[nH]n2c(=O)c1Cc1ccccc1`?
Giardia kill: -15; Mito fusion act: -3%; ClpP mod: 28µM*; uPA generation: 3%; p53 reactivator: 1%; B2AR arrestin: 0%

What do the screens show for `COc1cc(C(O)P(=O)(OC2CCCCC2)c2ccc(N(C)C)cc2)cc(OC)c1OC` (configuration not stated)?
Giardia kill: -4; Mito fusion act: -4%; ClpP mod: -1%; uPA generation: 5%; p53 reactivator: -18%; B2AR arrestin: 0%

Results for CC(=O)c1cc(-c2ccccc2)n(CC(=O)N2CCN(C3CCCC3)CC2)c1C ?
Giardia kill: 22; Mito fusion act: -5%; ClpP mod: 32µM*; uPA generation: 0%; p53 reactivator: 12%; B2AR arrestin: 0%

What do the screens show for `COc1ccc(-c2cc3nc4n(c(=O)c3s2)CCCCC4)cc1`?
Giardia kill: inconclusive; Mito fusion act: -5%; uPA generation: -3%; p53 reactivator: 12%; B2AR arrestin: -1%

How did Cc1ccc2cccc(SCC(=O)NCc3ccco3)c2n1 do in these assays?
Giardia kill: -14; Mito fusion act: -2%; ClpP mod: 14µM*; uPA generation: 1%; p53 reactivator: -4%; B2AR arrestin: 0%

What do the screens show for `Cc1ccc(-c2cc(C(=O)NCCCN3CCOCC3)c3ccccc3n2)cc1C`?
Giardia kill: -7; Mito fusion act: 6.3µM*; uPA generation: -7%; p53 reactivator: -2%; B2AR arrestin: 0%

What do the screens show for `CC(C)C1OC2(C)OC(=N)C1(C#N)C(C#N)(C#N)C2c1ccccc1` (configuration not stated)?
Giardia kill: -5; Mito fusion act: 0%; ClpP mod: 1%; uPA generation: -10%; p53 reactivator: 1%; B2AR arrestin: -1%

How did CN1C2CCC1CC(NC(=O)c1ccc(Cl)cc1)C2 (configuration not stated) do in these assays?
Giardia kill: -6; Mito fusion act: 2%; uPA generation: 4%; p53 reactivator: -3%; B2AR arrestin: -1%

Results for Cc1ccc(Cn2cc(CCC(=O)NC3CCCCC3)c3ccccc32)cc1 ?
ClpP mod: -7%

What do the screens show for `Cc1ccc(/C=C/c2ccc(=O)n(Cc3ccc(Cl)cc3Cl)n2)cc1`?
Giardia kill: -9; Mito fusion act: 0%; ClpP mod: 3.2µM*; uPA generation: 14%; p53 reactivator: 5%; B2AR arrestin: -2%

How did Cc1ccc(C)c(NC(=O)c2cc(S(=O)(=O)N3CCCCCC3)ccc2F)c1 do in these assays?
ClpP mod: -1%

What do the screens show for `CCCCn1cc(S(=O)(=O)c2ccc(C)c(C)c2)c(=O)c2cc(F)c(N(CC)CC)cc21`?
ClpP mod: -24%

Results for COc1cccc(C2C(C#N)=C(C)NC3=C2C(=O)CC(C)(C)C3)c1 (configuration not stated) ?
Giardia kill: 0; Mito fusion act: 1%; ClpP mod: 25µM*; uPA generation: -2%; p53 reactivator: -6%; B2AR arrestin: -2%

How did Cc1cc2[nH]c3c(c[n+](C)c4ccccc34)c2cc1C do in these assays?
Giardia kill: -84*; Mito fusion act: 7%; ClpP mod: -5%; uPA generation: inconclusive; p53 reactivator: -7%; B2AR arrestin: 0%

How did COc1cc(NC(=O)CCc2c(C)nc3c(-c4ccc(F)cc4)c(C)nn3c2C)cc(OC)c1OC do in these assays?
ClpP mod: -10%

Results for CCCN(C(=O)c1c(C)oc2ncn(CC(C)C)c(=O)c12)c1ccccc1C ?
ClpP mod: 0%

Results for COc1cc(/C=C/c2cc(C(=O)O)c3ccccc3n2)ccc1OC(F)F ?
Giardia kill: inconclusive; Mito fusion act: -2%; ClpP mod: -18%; uPA generation: 2.8µM*; p53 reactivator: 3%; B2AR arrestin: -1%

What do the screens show for `CCCCNC(=O)Nc1nnc(-c2ccccc2)o1`?
Giardia kill: 1; Mito fusion act: -2%; ClpP mod: 14µM*; uPA generation: -6%; p53 reactivator: 0%; B2AR arrestin: 0%

Results for O=C(Cn1nnc(-c2ccccc2)n1)Nc1cccc(S(=O)(=O)N2CCCC2)c1 ?
Giardia kill: -13; Mito fusion act: 0%; ClpP mod: 32µM*; uPA generation: -1%; p53 reactivator: 7%; B2AR arrestin: -1%

What do the screens show for `COc1ccc(CNC(=O)c2ccc3c(c2)N(Cc2c(F)cccc2Cl)C(=O)CS3)cc1`?
ClpP mod: -1%

How did Clc1cccc(-n2ncc3c(NC4CCCCC4)ncnc32)c1 do in these assays?
ClpP mod: -6%

Results for CCCC(=O)NC1CC(=O)N(c2ccc3c(c2)OCCO3)C1 (configuration not stated) ?
ClpP mod: 1%

What do the screens show for `N#Cc1c(N2CCN(C(=O)c3ccccc3Cl)CC2)nc(-c2ccccc2)c2c1CCCC2`?
Giardia kill: 8; Mito fusion act: 6%; ClpP mod: 5%; uPA generation: 1%; p53 reactivator: 11%; B2AR arrestin: 3%

How did O=c1cc(-c2ccc(Cl)cc2)[nH]c2ccccc12 do in these assays?
Giardia kill: -16; Mito fusion act: -1%; ClpP mod: -19%; uPA generation: inconclusive; p53 reactivator: 6%; B2AR arrestin: -1%

How did Cc1ccc(-c2cc(C(=O)Nc3cccnc3)c3ccccc3n2)s1 do in these assays?
Giardia kill: 7; Mito fusion act: 9%; ClpP mod: 16µM*; uPA generation: 1%; p53 reactivator: -3%; B2AR arrestin: -1%

Results for C=C(C)Cn1c(N2CCC(Cc3ccccc3)CC2)nc2c1c(=O)[nH]c(=O)n2C ?
Giardia kill: 11; Mito fusion act: 16µM*; ClpP mod: 1%; uPA generation: -1%; p53 reactivator: -18%; B2AR arrestin: 0%

Results for O=C1NC(=S)S/C1=C\C=C\c1ccc([N+](=O)[O-])o1 ?
Giardia kill: -86*; Mito fusion act: -20%; uPA generation: 53%; p53 reactivator: -14%; B2AR arrestin: 0%

What do the screens show for `COCc1cc(Sc2ccc(Cl)cc2)nc(C)n1`?
Giardia kill: -10; Mito fusion act: 3%; ClpP mod: -1%; uPA generation: -3%; p53 reactivator: -2%; B2AR arrestin: 0%
